In PubChem BioAssay (NCI) one finds growth inhibition data, which are given here for 20 compounds.

Assay [1] in a line: NCI Yeast Anticancer Drug Screen. Data for the rad50 strain (AID 155).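 Further: 0% = growth of vehicle-only cultures of the same strain.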 Particulars: S. cerevisiae rad50 strain growth inhibition; at 50.0 µM; stronger effect = higher value. The essentials:
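Inhibition values express reduced yeast growth in compound-treated cultures relative to vehicle-treated controls.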

Assay [2] is described as follows: NCI Yeast Anticancer Drug Screen. Data for the mec2-1 strain (AID 157). The settings on record: S. cerevisiae mec2-1 strain, at 50.0 µM, stronger effect = higher value. In outline:
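Test agents were screened against the mec2-1 yeast strain, with defined DNA repair or cell cycle alteration. Growth was scored as inhibition against vehicle-only controls.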

Assay [3] in a line: NCI Yeast Anticancer Drug Screen. Data for the sgs1 mgt1 strain (AID 161).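 Further: 0% = growth of cultures given vehicle only.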 The settings on record: S. cerevisiae sgs1 mgt1 strain, at 50.0 µM, stronger effect = higher value. The essentials: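 Inhibition of yeast growth, normalised to vehicle-treated controls, is reported for a strain bearing genetic alterations in DNA damage repair.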
A short description of assay [4]: NCI Yeast Anticancer Drug Screen. Data for the cln2 rad14 strain (AID 165).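 Further: 0% = growth equal to vehicle treated cultures.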 Particulars: S. cerevisiae cln2 rad14 strain, at 50.0 µM, stronger effect = higher value. In outline: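 Growth of compound-exposed yeast (cln2 rad14 genotype) measured and expressed as inhibition relative to vehicle.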
A short description of assay [5]: NCI Yeast Anticancer Drug Screen. Data for the bub3 strain (AID 167). The settings on record: S. cerevisiae bub3 mutant strain, at 50.0 µM, stronger effect = higher value. The essentials:
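Steps: expose the mutant yeast strain to compound; grow alongside vehicle-treated cultures; measure growth; express inhibition against the vehicle cultures.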

Assay [6] in a line: NCI Yeast Anticancer Drug Screen. Data for the mlh1 rad18 strain (AID 175). Particulars: S. cerevisiae mlh1 rad18 strain growth inhibition; at 50.0 µM; stronger effect = higher value. The essentials:
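In this whole-cell yeast screen, a strain with altered DNA damage repair is challenged with compound, and its growth is measured against matched vehicle-treated controls.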

Where “and” joins values, the source holds several entries; their conditions need not be identical. Equal values may be shown once. This is part of a sample that, as a whole, favours compounds with a hit. Of some 79,000 tested, about 15% had one in any assay. Unmarked numbers belong to inactive results. Calls of active or inactive are those of the source. No stated cut-off is given here; in the data, active means growth inhibition above about 70%; inactive means the rest.

Regarding `CCN(CC)c1cc[c]([Hg][O]C(C)=O)cc1`, the growth inhibition in assay [1] was 99.2% (active); in assay [2], 99% (active); in assay [3] it was 99.5% (active); in assay [4] it was 99.2% (active); in assay [5] it was 99% (active); in assay [6], 99.2% (active).
Regarding `COCCCCCC(=O)CP(=O)(OC)OC`, the growth inhibition in assay [1] is -7.15%; in assay [2] it was -1.4%; in assay [3], -1.2%; in assay [4], -12.9%; in assay [5], -6.4%; in assay [6] it was 8.95%.
Consider `Cc1ccc(O)c(CN2CCN(Cc3cc(C)ccc3O)CC2)c1`, for which the growth inhibition is 3.1% in assay [1]; 15.8% in assay [2]; 13.2% in assay [3]; -2.15% in assay [4]; 14.4% in assay [5]; 7.8% in assay [6].
As for `C=CCC1(OC(C)=O)CCC2C3CCC4CC=CCC4(C)C3CCC21C` (stereo not given), the growth inhibition in assay [1] was -9.9%; in assay [2] it was 4.5%; in assay [3], -8.85%; in assay [4], -51.4%; in assay [5], 1%; in assay [6], -9.4%.
On to `NS(=O)(=O)c1ccc([As](=O)(O)c2ccccc2)cc1`, for which the growth inhibition was 14.2% in assay [1]; -9.35% in assay [2]; 7.85% in assay [3]; 15.7% in assay [4]; 9.5% in assay [5]; -7.75% in assay [6].
In the case of `CC(O)C[N+](=O)[O-]` (stereo not given), the growth inhibition was 5.35% in assay [1]; 8.65% in assay [2]; -4.6% in assay [3]; -23% in assay [4]; 8.5% in assay [5]; 4.8% in assay [6].
With `C/C=N/Nc1ccc([N+](=O)[O-])cc1[N+](=O)[O-]`, the growth inhibition was 10.5% in assay [1]; -6.35% in assay [2]; -11.8% in assay [3]; -14.9% in assay [4]; 3.3% in assay [5]; 16.8% in assay [6].
Turning to `CCCCCCCCCCCCCCCCOc1ccc(S(=O)(=O)F)cc1C(=O)Nc1ccc(S(=O)(=O)Nc2cccc3ccccc23)cc1`, the growth inhibition is 3.3% in assay [1]; 1.9% in assay [2]; -2.75% in assay [3]; -3.05% in assay [4]; -0.3% in assay [5]; 5.35% in assay [6].
Take `Oc1cc(Br)c(O)c(Br)c1`: the growth inhibition in assay [1] was 10.3%; in assay [2], 42.8%; in assay [3], 29.9%; in assay [4], -11%; in assay [5], 36.4%; in assay [6], 41.8%.
`Cc1ccc(N)c(C)c1`: the growth inhibition in assay [1] is -2.05%; in assay [2] it was -5.65%; in assay [3], -1.5%; in assay [4], -3.8%; in assay [5], 3.2%; in assay [6], -13.2%.
Take `O=[N+]([O-])c1cc(/C=N\NC(=S)NC2CN3CCC2CC3)ccc1Cl` (stereo not given): the growth inhibition in assay [1] was 22.5%; in assay [2], -24.1%; in assay [3], 1.85%; in assay [4], 0.15%; in assay [5] it was 4.8%; in assay [6], 2.4%.
For the compound `CCC(Br)(CC)C(N)=O`, the growth inhibition was -33.5% in assay [1]; -5.4% in assay [2]; -26.1% in assay [3]; -89.7% in assay [4]; -28.1% in assay [5]; -27.9% in assay [6].
On to `O=S1(=O)N2CN3CCN(C2)CN1C3`, for which the growth inhibition in assay [1] was 36.5%; in assay [2], 40.4%; in assay [3], 31.4%; in assay [4], -25.3%; in assay [5] it was 12.1%; in assay [6], 34%.
Turning to `C[C@]12CCC(O)CC1=CC[C@@H]1[C@@H]2CC[C@]2(C)C(O)[C@H](n3ccnc3)C[C@@H]12` (stereo not given in full), the growth inhibition was 30.1% in assay [1]; 33.6% in assay [2]; -6.05% in assay [3]; 25.1% in assay [4]; -11.7% in assay [5]; -13.4% in assay [6].
Consider `CCC(=O)N(c1ccccc1)C(C)CN1CCC(O)(c2ccccc2)CC1` (stereo not given), for which the growth inhibition in assay [1] was 4.2%; in assay [2], -12.4%; in assay [3] it was 5.9%; in assay [4], -37%; in assay [5] it was -10.4%; in assay [6], -8.15%.
`O=S(=O)(O)c1ccc(CBr)cc1`: the growth inhibition in assay [1] was -27.6%; in assay [2] it was -27.6%; in assay [3], 0.6%; in assay [4], -36.4%; in assay [5], -3.5%; in assay [6], -6.85%.
As to `CCN1CCC(OC(=O)c2ccccc2)(c2nccc3ccccc23)CC1`, the growth inhibition in assay [1] was -5.85%; in assay [2] it was 0.95%; in assay [3], 7.05%; in assay [4], 9.05%; in assay [5], 9.75%; in assay [6], 8.9%.
`COC(=O)C1C2CC3c4c(c5ccc(OC)cc5n4[N+](=O)[O-])CCN3CC2CC(OC(=O)c2cc(OC)c(OC)c(OC)c2)C1OC` (stereo not given): the growth inhibition in assay [1] was -14%; in assay [2], -50.5%; in assay [3], -34.4%; in assay [4] it was -17.9%; in assay [5] it was -22.2%; in assay [6] it was -3.9%.
`NC(N)=N/N=C/C(=N\N=C(N)N)C(O)C(O)C(O)C(O)CO` (stereo not given): the growth inhibition in assay [1] is -10.3% and 44.2%; in assay [2], -20.9% and -3.55%; in assay [3] it was -16.1% and 31.9%; in assay [4] it was -22.6% and 15.1%; in assay [5], -3.8% and 7.3%; in assay [6], -22.4% and 15.9%.
`C[C@@H]1C[C@@]2(O[C@@H]2C)C(=O)O[C@@H]2CCN3CC=C(COC(=O)[C@]1(C)O)[C@H]23`: the growth inhibition in assay [1] is -4.5%; in assay [2], -16.2%; in assay [3], -7.95%; in assay [4], 13.3%; in assay [5], -4.9%; in assay [6], -75%.
